# Data taken from the supplement of paper PMC10127200.
# Counter-ions that a name gives are not always drawn.
# Key:
# Assay in all cases: Euclidean distance of Cell Painting phenotypic profile (signed KS, 77 features) to DMSO centroid (dimensionless distance); higher = stronger phenotypic change vs DMSO (phenoactivity)
# Details in all cases: 48 h; 5 or 10 uM (library dependent)
# 786-O = test system: 786-O
# Procedure, shortened: (§1)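 Library compounds were applied at 10 or 5 uM, depending on the library, with 0.1% DMSO final, for 48 h to five cancer lines and a healthy fibroblast line. After staining, cells were imaged confocally at 20X across 9 fields per well, and Harmony extracted 77 features, each scored as a signed Kolmogorov-Smirnov statistic against vehicle wells on the same plate. Phenoactivity is the Euclidean distance between each profile and the median vehicle profile, with profiles first plate-position corrected, correlation-weighted and averaged over replicates at the top dose.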
# A549 = test system: A549
# Procedure, shortened: as §1
# DU145 = test system: DU145
# Procedure, shortened: as §1
# FB = test system: FB
# Procedure, shortened: as §1
# HEPG2 = test system: HEPG2
# Procedure, shortened: as §1
# OVCAR4 = test system: OVCAR4
# Procedure, shortened: as §1
SMILES,Euclidean distance (786-O),Euclidean distance (A549),Euclidean distance (DU145),Euclidean distance (FB),Euclidean distance (HEPG2),Euclidean distance (OVCAR4)
CC[C@@H](CO)NC(=O)[C@@H]1C=C2c3cccc4c3c(cn4C)C[C@H]2N(C)C1 [Methysergide Maleate],0.845,0.577,0.772,0.909,0.822,1.34
CC(C)(O)C(Cl)(Cl)Cl [Chlorobutanol],1.34,1.04,1.02,0.61,0.725,2
O=C(O)CCCc1ccc(N(CCCl)CCCl)cc1 [Chloroambucil],2.21,1.7,0.964,1.7,0.893,1.49
C=C(C)[C@@H]1[C@H]2OC(=O)[C@@H]1[C@]1(O)C[C@H]3O[C@]34C(=O)O[C@H]2[C@]14C [Picrotoxinin],1.37,1.86,0.846,0.954,0.815,1.26
CO[C@H]1CC[C@@H](O[C@H]2C[C@H]([C@]3(C)CC[C@]4(C[C@H](O)[C@@H](C)[C@@H]([C@@H](C)/C=C(\C)C(=O)[C@H](C)C[C@H](C)C(=O)O)O4)O3)O[C@]3(O[C@@H]([C@H]4O[C@@](O)(CO)[C@H](C)C[C@@H]4C)C[C@@H]3C)[C@@H]2C)O[C@@H]1C [Nanchangmycin],3.94,1.41,2.28,4.66,3.85,1.11
COc1cc([C@@H]2c3cc4c(cc3[C@H](O)[C@H]3COC(=O)[C@@H]23)OCO4)cc(OC)c1OC [Picropodophyllin (PPP)],3.35,2.64,4.34,2.74,3.95,3.14
C[C@]12CC[C@@H]3c4ccc(OC(=O)N(CCCl)CCCl)cc4CC[C@H]3[C@@H]1CC[C@@H]2OP(=O)(O)O [Estramustine phosphate sodium],1.21,0.586,0.548,0.917,0.766,0.779
C/C(=C\c1csc(C)n1)[C@@H]1C[C@@H]2O[C@]2(C)CCC[C@H](C)[C@H](O)[C@@H](C)C(=O)C(C)(C)[C@@H](O)CC(=O)O1 [Epothilone B],2.58,2.49,3.95,2.82,1.98,2.11
O=c1[nH]c2ccccc2n1CCCN1CCC(n2c(=O)[nH]c3cc(Cl)ccc32)CC1 [Domperidone],1.75,1.18,2.1,1.14,0.776,1.67
CN(C)C(=O)Oc1cccc([N+](C)(C)C)c1 [Neostigmine Bromide],1.45,0.931,0.914,0.963,0.858,1.53
Fc1cc(F)c2c(c1)[C@H]1C=CC[C@H]1C(c1cccnc1)N2 (stereo partly drawn) [Golgicide A],0.733,0.432,0.82,1.04,0.802,0.985
CN(C)NC(=O)CCC(=O)O [Daminozide],0.626,0.507,0.706,0.873,0.742,1.16
CC1(C)CC(O)CC(C)(C)N1[O] [Tempol],0.822,0.85,1.18,1.49,0.827,0.934
CC[C@@H]1/C=C/C=C/C[C@H](C)[C@H](O)[C@](C)(O)C(=O)[C@H](C)[C@@H](O)[C@H](C)C(=O)[C@H](C)[C@@H](O)[C@H](C)/C=C/C(=O)O[C@H]2[C@@H](C)[C@@H](CC1)O[C@@]1(CC[C@@H](C)[C@@H](C[C@H](C)O)O1)[C@@H]2C [Oligomycin A],1.81,2.18,1.46,0.998,3.19,1.22
CCN(C)C(=O)Oc1cccc([C@H](C)N(C)C)c1 [Rivastigmine Tartrate],0.824,0.471,0.382,0.816,0.806,1.45
C/C(=C\c1csc(C)n1)[C@@H]1C[C@@H]2O[C@@H]2CCC[C@H](C)[C@H](O)[C@@H](C)C(=O)C(C)(C)[C@@H](O)CC(=O)O1 [Epothilone A],3.01,2.89,4.3,2.5,2.34,3.02
Cc1cc(C2=NOC(c3cc(Cl)cc(Cl)c3)(C(F)(F)F)C2)ccc1C(=O)NCC(=O)NCC(F)(F)F (stereo not drawn) [Fluralaner],1.38,1.29,1.17,1.44,0.786,1.36
Cc1ccc(-n2nccn2)c(C(=O)N2CCN(c3nc4cc(Cl)ccc4o3)CC[C@H]2C)c1 [Suvorexant (MK-4305)],0.574,1.02,0.945,0.9,2.25,0.979
COc1ccc(C(=O)O)cc1OC [Veratric acid],0.978,0.85,1.2,0.896,1.05,0.931
[O-][n+]1ccccc1[S-].[O-][n+]1ccccc1[S-].[Zn+2] [Zinc Pyrithione],6.27,4.94,7.6,6.01,5.34,6.33
NC(=O)CN1CC(O)CC1=O (stereo not drawn) [Oxiracetam],1.07,0.677,0.989,1.39,0.778,0.764
N.N.[Cl][Pt][Cl] [Cisplatin],1.62,1.39,0.914,0.888,1.55,0.788

SMILES,Euclidean distance (786-O),Euclidean distance (A549),Euclidean distance (DU145),Euclidean distance (FB),Euclidean distance (HEPG2),Euclidean distance (OVCAR4)
CNC(C)Cc1ccccc1OC (stereo not drawn) [Methoxyphenamine Hydrochloride],0.913,1.83,0.725,1.38,0.34,2.5
CCN1CCN(C(=O)Cc2ccc(Nc3ncc(F)c(Nc4ccc(C(=O)Nc5ccccc5Cl)cc4)n3)cc2)CC1 [Aurora A Inhibitor I],5.7,4.77,1.39,3.33,4.52,3.43
CNC1CC(N)C(O)C(OC2OC(CO)C(O)C3OC4(OC(C(N)CO)C(O)C(O)C4O)OC23)C1O (stereo not drawn) [Hygromycin B],1.63,1.19,1.02,2.53,1.3,1.24
CC(=O)O[C@H]1CC[C@H]2[C@@H]3CCC4=CC(=O)CCC4=C3C=C[C@]12C [Trenbolone acetate],0.864,0.493,1.04,0.72,1.19,0.778
COc1ccc2c(c1)[C@]13CCCC[C@@H]1[C@H](C2)N(C)CC3 [Dextromethorphan hydrobromide hydrate],1.3,1.32,0.854,1.76,1.11,1.39
C=CN1CCCC1=O.II [Povidone iodine],0.772,0.725,0.784,1.19,1.94,1.05
COc1ccc(C=O)cc1 [p-Anisaldehyde],1.24,0.754,0.627,0.751,0.785,1.16
C=CCN1CC[C@]23c4c5ccc(O)c4O[C@H]2C(=O)CC[C@@]3(O)[C@H]1C5 [Naloxone HCl],1.04,0.456,0.671,0.576,0.59,0.689
CN[C@@H]1[C@@H](O)[C@@H](O[C@@H]2[C@@H](O)[C@H](O[C@H]3O[C@H](CN)CC[C@H]3N)[C@@H](N)C[C@H]2N)OC[C@]1(C)O.CN[C@@H]1[C@@H](O)[C@@H](O[C@@H]2[C@@H](O)[C@H](O[C@H]3O[C@H]([C@@H](C)N)CC[C@H]3N)[C@@H](N)C[C@H]2N)OC[C@]1(C)O.CN[C@@H]1[C@@H](O)[C@@H](O[C@@H]2[C@@H](O)[C@H](O[C@H]3O[C@H]([C@@H](C)NC)CC[C@H]3N)[C@@H](N)C[C@H]2N)OC[C@]1(C)O [Gentamicin Sulfate],1.29,1.18,1.22,0.978,0.832,1.02
O=C1CCC[C@@H]2[C@H]3CCCN4CCC[C@@H](CN12)[C@@H]34 [(+)-Matrine],1,0.876,0.902,1.03,0.874,0.759
C[C@@H]1[C@H](O)[C@@H](C)/C=C/C=C/CC/C=C/C=C/C=C/C=C/[C@H](O[C@H]2O[C@@H](C)[C@H](O)[C@@H](N)[C@H]2O)C[C@@H]2O[C@](O)(C[C@@H](O)[C@H](O)CC[C@@H](O)C[C@@H](O)C[C@@H](O)CC(=O)O[C@H]1C)C[C@H](O)[C@H]2C(=O)O [Nystatin (Fungicidin)],1.05,1.12,1.4,0.85,1.2,1.06
C[C@@]12N[C@@H](Cc3ccccc31)c1ccccc12 [(-)-MK 801 Maleate],1,1.63,1.84,3.8,1.69,4.43
Cc1cc(O)ccc1Cl [Chlorocresol],0.894,0.612,0.527,0.762,0.668,1.1
CC[C@@H](C(N)=O)N1CCCC1=O [Levetiracetam],1.07,1.76,0.591,1.12,0.604,1.81
C[N+]12CCC(CC1)C(OC(=O)C(O)(c1ccccc1)c1ccccc1)C2 (stereo not drawn) [Clidinium Bromide],0.785,0.788,0.87,0.845,0.445,0.671
CC(C)=CCOc1c2occc2cc2ccc(=O)oc12 [Imperatorin],1.11,0.594,0.803,0.939,0.503,1.32
NC[C@H](CC(=O)O)c1ccc(Cl)cc1 [(R)-baclofen],1.58,1.05,0.675,1.01,0.87,1.1
Cc1cccc(C(C)c2c[nH]cn2)c1C (stereo not drawn) [Medetomidine HCl],0.819,0.591,0.87,0.682,0.602,1.07
CCNC(=O)C[C@@H]1N=C(c2ccc(Cl)cc2)c2cc(OC)ccc2-n2c(C)nnc21,1.96,1.78,1.76,3.4,1.26,1.66
CC1(C)C(C=C(Cl)Cl)C1C(=O)OCc1cccc(Oc2ccccc2)c1 (stereo not drawn) [Permethrin],1.12,0.946,1.16,0.816,0.999,1.43
CC(C)[C@H](N)C(=O)N1CCC[C@H]1B(O)O [Talabostat (Val-boroPro. PT-100)],1.38,0.905,1.12,1.08,0.878,0.712
